An excerpt weighted towards active compounds, which were near 2.5% of everything screened.
D2 antagonist: D2 dopamine receptor (human) antagonism. P14416. HEK293 TREx D2 cells, calcium flux, dopamine EC80. inhibition, % at 10 µM. hit rate 2% among 340,000; in the data active = inhibition above about 30%; inactive = below that, where a call was filed
Target sequence (P14416 whole entry, looked up): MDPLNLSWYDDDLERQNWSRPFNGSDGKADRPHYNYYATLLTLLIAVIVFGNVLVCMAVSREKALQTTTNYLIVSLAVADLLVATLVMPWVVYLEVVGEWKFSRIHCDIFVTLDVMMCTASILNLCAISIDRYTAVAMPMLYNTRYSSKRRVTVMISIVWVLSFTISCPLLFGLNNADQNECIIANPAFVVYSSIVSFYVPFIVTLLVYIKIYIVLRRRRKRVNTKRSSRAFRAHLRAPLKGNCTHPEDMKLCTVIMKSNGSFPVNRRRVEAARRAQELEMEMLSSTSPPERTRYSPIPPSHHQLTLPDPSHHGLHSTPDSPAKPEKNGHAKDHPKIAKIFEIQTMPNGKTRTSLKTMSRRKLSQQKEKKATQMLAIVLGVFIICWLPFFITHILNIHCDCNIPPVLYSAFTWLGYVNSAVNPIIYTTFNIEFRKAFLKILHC
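Calcium flux kinetic readout in an inducible HEK293 TREx D2 line plated overnight at 30 C. After 180 s compound exposure, an EC80 dopamine challenge follows with another 180 s kinetic read to detect antagonism.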
Anesthetic bind: candidate novel general anesthetic via apoferritin binding. P02791. apoferritin/1-aminoanthracene competitive binding, fluorescence. Potency, µM (highest dose often 77.5 µM), most hits filed as inhibitors. hit rate 0.074% among 350,000; active = well fitted inhibition curve with a large enough effect; inconclusive = small, poorly fitted or top-dose-only effect; inactive = no such curve, though single readings can be large or run the other way; also: nearly all actives have a fitted effect of over 20% in size
Target sequence (P02791 2-175 limits assumed): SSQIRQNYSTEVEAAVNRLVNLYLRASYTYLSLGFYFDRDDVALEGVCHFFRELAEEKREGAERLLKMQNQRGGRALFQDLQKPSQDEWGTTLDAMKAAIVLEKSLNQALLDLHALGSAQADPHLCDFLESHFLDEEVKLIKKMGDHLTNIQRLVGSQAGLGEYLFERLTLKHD
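Apoferritin-based anesthetic binding model; compound displacement of fluorescent 1-AMA measured as endpoint fluorescence after 10 minutes at room temperature, scaled to free-ligand and complex controls.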
D2 ag-1: activates the human D2 dopamine receptor; DiscoveRx PathHunter D2 beta-arrestin, luminescence, 90 min; 100% = 57 uM dopamine signal; activation, % (concentration not given with the values); hit rate 0.084% among 360,000; P14416; in the data active = activation above about 40%; inconclusive = between about 15% and that limit
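DiscoveRx PathHunter D2 beta-arrestin cells (2,100/well) attached overnight, then compound-stimulated 90 min at 37 C in HBSS/10 mM HEPES/0.1% Tween-20 buffer; beta-galactosidase complementation read by luminescence after 1 h at ambient temperature. Dopamine 57 uM final (EC100) as control.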
D2 PAM-1: human D2 receptor positive allosteric modulation; DiscoveRx D2 beta-arrestin cells, luminescence, 90 min; 100% = 57 uM dopamine signal; AID 624464; P14416; hit rate 0.23% among 360,000; potentiation, % (test concentration not listed); in the data active = potentiation above about 50%; inconclusive = mostly about 30% to 49%
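PathHunter beta-arrestin assay in DiscoveRx D2 cells. Compounds were added with an EC20 of dopamine (50 nM final) for 90 min at 37 deg C. Luminescence was read 1 h after detection reagent, with 57 uM dopamine as the EC100 control.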
D2 PAM-2: D2 dopamine receptor (human) potentiation. hit rate 0.34% among 340,000. P14416. potentiation, % at 10 µM. HEK293 T-REx D2, calcium flux, EC20 dopamine potentiation;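 active = potentiation over 3 SD above the plate norm, cut at about 30% in these data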
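Using a no-wash calcium dye in inducible, force-coupled HEK293 Trex cells expressing D2, we tracked fluorescence each second for 180 s after compound, then for 180 s after EC20 dopamine to detect augmented signalling.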
D2 ag-2: D2 dopamine receptor (human) agonism; P14416; HEK293 T-REx D2 cells, calcium flux agonist mode; activation, % at 2 µM; hit rate 0.53% among 340,000;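 active = activation over 3 SD above normal in the single-dose calcium agonist read, cut at about 30% in these data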
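HEK293 Trex D2 cells, tetracycline-induced, o/n 30 C 5% CO2; no-wash Ca dye, RT 30–90 min; 10-cycle baseline, 23 nl cpd added, kinetic Ca read 180 s; agonist hits = positive Ca response.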
Of the large screens only hits and unclear results are named; the others gave an inactive call.

CCn1nnc(NC(=O)c2ccco2)n1	D2 antagonist 69
Cc1ccc(C)c(N2CCN(CCCNC(=O)Cn3cc4c(n3)CCCCC4)CC2)c1	D2 antagonist 65.0
O=C(NC1CCN(Cc2ccccc2)CC1)c1cccc(Br)c1	D2 antagonist 98
COc1ccc(C(=O)NC2CCCc3ccccc32)cc1 (stereo unspecified)	none
O=[N+]([O-])c1nn(-c2ccccc2)n(O)c1=NCCc1ccccc1	D2 ag-1 inconclusive, D2 PAM-1 160.6
COc1ccc(NC(=O)c2cn(-c3ccccc3)nc2-c2ccncc2)cc1	D2 antagonist 68.4
CC(C)COC(=O)n1c(SCC(=O)N(C)C)nc2ccccc21	D2 antagonist 31, Anesthetic bind inconclusive
Cc1ccc(C)c(CN2C(=O)CSc3ccc(C(=O)NCC(C)CN4CCC(C)CC4)cc32)c1 (stereo unspecified)	none
COC(=O)c1ccc(CNC(=O)c2ccc(S(=O)(=O)N(C)c3ccccc3OC)cc2)cc1	D2 antagonist 49 (no result: Anesthetic bind)
CCCCC(=O)N/N=C/c1ccc(N2CCOCC2)c([N+](=O)[O-])c1	D2 antagonist 59.1
Cc1ccc(CN2C(=O)CCSc3ccc(Cl)cc32)cc1	none
CC1(C)Cc2c(sc3c2C(=O)N(c2ccccc2)C2=NCCN23)CS1	D2 PAM-2 46.4
O=C(NCCC1CCCCN1S(=O)(=O)c1ccccc1)C(=O)NCc1ccc(F)cc1 (stereo unspecified)	none (no result: Anesthetic bind)
COc1ccc(NCC(=O)N/N=C/c2c(C)nn(Cc3ccccc3)c2Cl)cc1	D2 antagonist 31.3
COC(=O)c1sccc1S(=O)(=O)N(CC(=O)NCc1ccccc1)c1ccc(C)c(C)c1	none (no result: D2 antagonist, D2 ag-1, D2 PAM-1)
COC(=O)[C@@H](N)CS	none
CCOC(=O)c1cc2c(c(CCO)n1)[C@@H](CCO)N(S(=O)C(C)(C)C)C2 (stereo partly specified)	none (no result: D2 antagonist, Anesthetic bind, D2 PAM-1, D2 PAM-2, D2 ag-2)
CN(C)Cc1csc(NC(=O)Nc2cccc(C(F)(F)F)c2)n1	none (no result: D2 antagonist, Anesthetic bind, D2 PAM-2, D2 ag-2)
Clc1cccc(CN2CCN(c3nc4nonc4nc3NC3CC3)CC2)c1	D2 antagonist 37.7
O=C(c1ccc(Br)o1)N1CCC(Cc2ccccc2)CC1	D2 antagonist 49.1
COc1ccc(CC(=O)N/N=C/c2ccc(-c3cccc(C(=O)O)c3)o2)cc1OC	none
N/C(Cc1ccc([N+](=O)[O-])cc1)=N\OC(=O)c1ccc(Br)cc1	D2 ag-1 inconclusive, D2 PAM-1 171
CC(=O)C(=Nc1ccc(Cl)cc1Cl)NNc1cccc(Cl)c1	Anesthetic bind inconclusive, D2 ag-1 inconclusive, D2 PAM-1 125
Nc1cc(Cl)ccc1C(=O)OCC(=O)NC1CCCCCCC1	D2 antagonist 35 (no result: Anesthetic bind)
Cc1ccc2c(c1)C1CN(C)CCC1N2S(=O)(=O)c1ccc(C#N)cc1 (stereo unspecified)	D2 antagonist 40 (no result: Anesthetic bind)
COc1cccc(OC)c1C(=O)NNC(=O)c1cccnc1	none
Cc1ccc(/C=C(\NC(=O)c2ccccc2)C(=O)NCC2CCCO2)o1 (stereo unspecified)	none
COc1ccccc1N(C)S(=O)(=O)c1ccc(C(=O)NCC2CCCCC2)cc1	D2 antagonist 80 (no result: Anesthetic bind)
CCc1ccc(OCC(=O)N2CCN(c3ccccc3F)CC2)cc1	none
O=C1NC(=Nc2ccccc2)SC1Cc1ccccc1 (stereo unspecified)	D2 PAM-2 41.3
Oc1ccc(NCc2ccc(OCc3ccccc3)cc2)cc1	Anesthetic bind inconclusive, D2 ag-1 40.2
COc1ccc(C/C(N)=N/OC(=O)C(c2ccccc2)c2ccccc2)cc1OC	D2 PAM-1 50
CCN(CC(=O)Nc1c(F)cccc1F)C(=O)c1ccc(N2CCOCC2)c([N+](=O)[O-])c1	none (no result: Anesthetic bind)
COc1cc(OC)cc(C(=O)NNC(=O)c2ccccn2)c1	none
CC(C)c1ccccc1OCCNC(=O)c1cccnc1	none
COC(=O)C1=C(C(=O)c2ccc(C)cc2)C(c2ccc(O)c(OC)c2)n2nnnc2N1 (stereo unspecified)	none
COc1ccc(CCC(=O)NNC(=O)Nc2ccc(OC)c(OC)c2)cc1	none
O=C(c1ccccc1F)N1CCN(S(=O)(=O)c2ccc3c(c2)OCCO3)CC1	none
Cn1cnnc1SCC(=O)Nc1cc(S(=O)(=O)N2CCCCCC2)ccc1Cl	none
Cc1cc(Nc2ccccc2)c2c([N+](=O)[O-])cc(C)c(C)c2n1	D2 PAM-2 39
Cc1nc2c(OCc3ccc(C#N)cc3)cccn2c1N(C)C(=O)CCC1CCCC1	none (no result: D2 antagonist, Anesthetic bind, D2 PAM-2, D2 ag-2)
CCCCOc1ccc(C(=O)NNC(=S)NC(=O)CC)cc1	none
O=C(Nc1ccccc1)Nc1cccn(Cc2c(F)cccc2Cl)c1=O	Anesthetic bind inconclusive
Cc1cc(SCC(=O)Nc2ccc(O)cc2)n2nc(C)c(-c3ccccc3)c2n1	D2 ag-1 inconclusive
Cc1nc2ccc(NC(=O)COc3ccccc3)cc2s1	none
CCCCn1c(N)c(N(Cc2ccccc2OC)C(=O)c2ccc([N+](=O)[O-])s2)c(=O)[nH]c1=O	D2 ag-1 inconclusive, D2 PAM-1 50.3 (no result: Anesthetic bind)
CC(=O)Nc1ccc(Oc2cc(N)cc([N+](=O)[O-])c2)cc1	none (no result: D2 antagonist, D2 PAM-2, D2 ag-2)
Cn1c(=O)c2cc(NC(=S)NCc3ccccc3F)ccc2n1Cc1ccccc1	none (no result: D2 antagonist, Anesthetic bind, D2 PAM-2, D2 ag-2)
O=C(COC(=O)c1cc([N+](=O)[O-])ccc1N1CCOCC1)Nc1ccccc1OC(F)F	none (no result: Anesthetic bind)
COc1ccc(-c2noc(-c3ccc(Br)o3)n2)cc1	none
COCCn1cnc2c1c(=O)n(CC(=O)O)c(=O)n2Cc1ccccc1	none
N/C(Cc1ccc([N+](=O)[O-])cc1)=N\OC(=O)c1ccc2ccccc2c1	Anesthetic bind inconclusive, D2 ag-1 inconclusive, D2 PAM-1 143
COc1cc(/C=C2/CCC/C(=C\c3cc(O)c(OC)c(Cl)c3)C2=O)cc(Cl)c1O	D2 PAM-2 37.7
CCNc1ccc(Br)cc(C(=O)/C=C/c2c(Cl)cccc2Cl)c1=O	Anesthetic bind inconclusive, D2 PAM-2 48.4
CC(C)N(Cc1ccccc1)C(C)C (tested in a mixture with another compound)	none (no result: D2 antagonist, D2 ag-1, D2 PAM-1, D2 PAM-2, D2 ag-2)
COc1cc2c(cc1OC)C1O[C@](CCCCN3C(=O)c4ccccc4C3=O)(C2)OC2=C1C(=O)CCC2	none (no result: D2 antagonist, D2 ag-1, D2 PAM-1, D2 PAM-2, D2 ag-2)
Cc1ccc(C)c(NC(=O)Cn2ncc3c([nH]c4ccccc43)c2=O)c1	none (no result: D2 antagonist, D2 ag-1, D2 PAM-1)
O=C(Nc1cc(-c2ccccc2)cs1)c1ccco1	D2 antagonist 31 (no result: Anesthetic bind)
O=Nc1c(O)c2ccccc2c2ccccc12	D2 PAM-1 66.7 (no result: D2 antagonist, Anesthetic bind, D2 PAM-2, D2 ag-2)
CCCCn1c(N)c(N(CCOC)C(=O)COc2ccc(C(C)=O)cc2)c(=O)[nH]c1=O	none (no result: Anesthetic bind)
Cc1ccc(-n2c(CNc3ccc(F)cc3)nnc2SCC(=O)N2CCCC2)cc1	D2 antagonist 30.1
Cc1cc(C)n2nc(C(=O)Nc3c(C)nn(Cc4ccc(F)cc4)c3C)cc2n1	D2 antagonist 51.5
Cc1cc(OC(=O)c2ccco2)c(Sc2ccccc2[N+](=O)[O-])c(=O)o1	D2 antagonist 34
Cc1nc2ccccn2c1C(=O)/C=C/c1ccc(F)cc1	none
C=CCn1c(SCc2ccc(C(=O)NCCO)cc2)nc2sc(C)c(C)c2c1=O	D2 PAM-2 31.2
